PubChem BioAssay (EPA / NIEHS)
Some compounds were tested as several samples or in several runs, with calls that do not always agree. Active and inactive are the calls of the source. How the source made its calls: active means hit-call score of the fitted dose curve at least 0.9, where 1 is the maximum; inactive means score below 0.9.

molecular target: Hepatocyte nuclear factor 3-beta (Homo sapiens) (UniProt Q9Y261); test: ATG_FoxA2_CIS: Attagene CIS-FACTORIAL HepG2 Assay for human Forkhead box A2 (FOXA2) (AID 2282942); conditions: HepG2 cis-reporter transcription factor activity, 24 h; actives raise or lower the signal
Sequence (Q9Y261 whole entry, looked up): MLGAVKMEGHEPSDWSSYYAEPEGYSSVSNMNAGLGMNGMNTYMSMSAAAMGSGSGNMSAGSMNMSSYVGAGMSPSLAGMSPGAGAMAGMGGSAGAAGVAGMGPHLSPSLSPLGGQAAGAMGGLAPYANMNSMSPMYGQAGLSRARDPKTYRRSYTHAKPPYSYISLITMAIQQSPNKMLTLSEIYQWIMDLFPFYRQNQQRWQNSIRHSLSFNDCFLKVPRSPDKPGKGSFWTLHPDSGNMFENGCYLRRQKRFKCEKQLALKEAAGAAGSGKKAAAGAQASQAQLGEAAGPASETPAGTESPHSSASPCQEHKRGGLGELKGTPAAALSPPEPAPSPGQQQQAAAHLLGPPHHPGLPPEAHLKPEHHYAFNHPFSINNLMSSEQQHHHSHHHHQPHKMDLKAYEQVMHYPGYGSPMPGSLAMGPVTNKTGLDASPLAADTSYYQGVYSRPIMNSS
Procedure: ATG_CIS is a cell-based, multiplexed-readout assay that uses HepG2, a human liver cell line, with measurements taken at 24 hours after chemical dosing in a 24-well plate.ATG_FoxA2_CIS is one of 52 assay component(s) measured or calculated from the ATG_CIS assay. It is designed to make measurements of mRNA induction, a form of inducible reporter, as detected with fluorescence intensity signals by Reverse transcription polymerase chain reaction (RT-PCR) and Capillary electrophoresis technology.Data from the assay component ATG_FoxA2_CIS was analyzed into 1 assay endpoint. This assay endpoint, ATG_FoxA2_CIS, was analyzed with bidirectional fitting relative to DMSO as the negative control and baseline of activity. Using a type of inducible reporter, measures of mRNA for gain or loss-of-signal activity can be used to understand the reporter gene at the transcription factor-level as they relate to the gene FOXA2. Furthermore, this assay endpoint can be referred to as a primary readout, because this assay has produced multiple assay endpoints where this one serves a reporter gene function. To generalize the intended target to other relatable targets, this assay endpoint is annotated to the dna binding intended target family, where the subfamily is forkhead box protein.
Human liver HepG2 cells are transiently transfected with multiple reporter transcription units (MRTUs) in 6-well plates using FuGene 6 reagent (Roche; 3 ml FuGene/1 mg DNA). The MRTU constructs are regulated by a cis-regulating element (promoter). […] A major difference between the CIS and TRANS system is that in CIS activities of endogenous TFs are measured, whereas the TRANS assay evaluates changes in activities of exogenous, chimeric NR-Gal4 proteins. […] At the end of 24 hour incubation, total RNA was isolated using TriZol reagent (Invitrogen). The isolated RNA is then reverse-transcribed using oligo(dT) primer and Mo-MLV reverse transcriptase (Invitrogen) with DNAse I (Ambion) treatment for 30 min. The one-tenth of the produced cDNA was amplified by PCR using Taq DNA polymerase (Invitrogen) and two reporter sequence-specific primers. The PCR products were fluorescently labeled by primer extension with 6-arboxyfluorescein (6-FAM) 5'-labeled reporter sequence-specific primer (2 min at 95 C, 20 s at 68 C and 10 min at 72 C) and these products were digested with 5U of HpaI (New England Biolabs) for 2h at 37 C. The fragments were purified using Qiaquick PCR columns (Qiagen), analyzed on an ABI 3130xL genetic analyzer (Applied Biosystems) with peak positions identified by using a set of X-rhodamine (ROX)-labeled MapMarker1000 molecular weight standards (BioVentures). The raw capillary electrophoresis data was processed using Attagraph software (Attagene).

| Structure (SMILES) | outcome | AC50 |
| --- | --- | --- |
| O=C(Nc1ccc([N+](=O)[O-])cc1Cl)c1cc(Cl)ccc1O | inactive | – |
| c1ccc(Nc2ccccc2)cc1 | inactive | – |
| CC(C)(c1ccc(O)cc1)c1ccc(O)cc1 | inactive | 58.2 µM (active) |
| CCOC(=O)NCCOc1ccc(Oc2ccccc2)cc1 | inactive | – |
| CCCN(CCC)c1c([N+](=O)[O-])cc(C(F)(F)F)c(N)c1[N+](=O)[O-] | inactive | – |
| COC(=O)c1c(Cl)nn(C)c1S(=O)(=O)NC(=O)Nc1nc(OC)cc(OC)n1 | inactive | – |
| CSC(=O)c1cccc2nnsc12 | inactive | – |
| CCC(O)=C1C(=O)CC(C(=O)O)CC1=O (stereo not given) | inactive | – |
| O=C(c1ccc(O)cc1O)c1ccc(O)cc1O | inactive | – |
| COC(=O)c1ccccc1S(=O)(=O)NC(=O)Nc1nc(OC(F)F)cc(OC(F)F)n1 | inactive | – |
| C#CCOC(=O)[C@@H](C)Oc1ccc(Oc2ncc(Cl)cc2F)cc1 | inactive | – |
| CCCCCOC(=O)COc1cc(N2C(=O)C3=C(CCCC3)C2=O)c(F)cc1Cl | inactive | – |
| CCOC(=O)[C@H](C)Oc1ccc(Oc2nc3ccc(Cl)cc3o2)cc1 | inactive | – |
| COCCO | inactive | – |
| CCCOC(=O)c1ccc(C(=O)OCCC)nc1 | inactive | – |
| Cc1nn(C)c(Oc2ccccc2)c1C=NOCc1ccc(C(=O)OC(C)(C)C)cc1 | inactive | – |
| O=C(O)C1(C(=O)Nc2ccc(Cl)cc2Cl)CC1 | inactive | – |
| S=C(S)NCCNC(=S)S.[Mn+2].[S-]C([S-])=NCCN=C([S-])[S-].[Zn+2] | inactive | – |
| CCCCC(CC)CN1C(=O)C2C3C=CC(C3)C2C1=O (stereo not given) | inactive | – |

| Structure (SMILES) | outcome | AC50 |
| --- | --- | --- |
| COC(=O)CSc1cc(N=c2sc(=O)n3n2CCCC3)c(F)cc1Cl | inactive | – |
| CCCOC(=O)NCCCN(C)C | inactive | – |
| N#CSCSc1nc2ccccc2s1 | inactive | – |
| CCCCOCCOCCOCc1cc2c(cc1CCC)OCO2 | inactive | – |
| C=CCOC(Cn1ccnc1)c1ccc(Cl)cc1Cl (stereo not given) | inactive | – |
| CCCN(CCC)C(=O)SCC | inactive | – |
| COC(=O)c1ccc(CNS(C)(=O)=O)cc1S(=O)(=O)NC(=O)Nc1nc(OC)cc(OC)n1 | inactive | – |
| CN(C)C(=O)Nc1ccc(Cl)c(Cl)c1 | inactive | – |
| CCN(Cc1c(F)cccc1Cl)c1c([N+](=O)[O-])cc(C(F)(F)F)cc1[N+](=O)[O-] | inactive | – |
| CC(C)CCCCCCc1ccc(O)cc1 | inactive | 21.8 µM (active) |
| CCOC(=O)C(C)Oc1ccc(Oc2nc3ccc(Cl)cc3o2)cc1 (stereo not given) | inactive | – |
| CCSC(=O)N(CC(C)C)CC(C)C | inactive | – |
| CCCCCCC(C)OC(=O)COc1nc(F)c(Cl)c(N)c1Cl (stereo not given) | inactive | – |
| S=C([S-])NCCNC(=S)[S-].[Mn+2] | inactive | – |
| c1ccc2[nH]c(-c3cscn3)nc2c1 | inactive | – |
| COC(=O)c1ccccc1C(=O)O | inactive | – |
| Oc1ccc(C(c2ccc(O)cc2)C(Cl)(Cl)Cl)cc1 | inactive | – |
| O=C(c1ccccc1)C1CCCCC1 | inactive | – |
| CCCCC(CC)COC(=O)c1ccccc1C(=O)O (stereo not given) | inactive | – |
